A549 tox: A549 cytotoxicity, counter-screen for Nrf2 inhibitors. A549 ARE-Fluc cells, CellTiter-Fluor viability, 18-24 h. Potency, µM (top dose mostly 46 µM), most hits filed as inhibitors. 390,000 tested, 0.16% active. AID 504648
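A549 ARE_Fluc cells in 5% FBS OPTI-MEM were exposed to compounds in concentration-response for 18-24 h at 37 deg C. Viability was read by CellTiter-Fluor fluorescence (Ex 405/Em 525) after 30 min, before the luciferase read.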
ERG Ets-DNA blk: inhibitors of human ERG Ets domain-DNA interaction; 370,000 tested, 0.028% active; Potency, µM (series often up to 76.9 µM), most hits filed as inhibitors; P11308; fluorescence polarization, His-ERG Ets domain / labelled DNA; AID 624246; active = well fitted inhibition curve with a large enough effect in the polarisation, with a control signal flat; inconclusive = small, poorly fitted or top-dose-only effect, or effect the other way, or a change in a side signal; inactive = no such curve, though single readings can be large or run the other way; the % refers to the polarisation;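 also: polarization taken with two DNA probes labelled with fluorescein and Texas red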
Target sequence (P11308 whole entry, looked up, the tested form may be a part): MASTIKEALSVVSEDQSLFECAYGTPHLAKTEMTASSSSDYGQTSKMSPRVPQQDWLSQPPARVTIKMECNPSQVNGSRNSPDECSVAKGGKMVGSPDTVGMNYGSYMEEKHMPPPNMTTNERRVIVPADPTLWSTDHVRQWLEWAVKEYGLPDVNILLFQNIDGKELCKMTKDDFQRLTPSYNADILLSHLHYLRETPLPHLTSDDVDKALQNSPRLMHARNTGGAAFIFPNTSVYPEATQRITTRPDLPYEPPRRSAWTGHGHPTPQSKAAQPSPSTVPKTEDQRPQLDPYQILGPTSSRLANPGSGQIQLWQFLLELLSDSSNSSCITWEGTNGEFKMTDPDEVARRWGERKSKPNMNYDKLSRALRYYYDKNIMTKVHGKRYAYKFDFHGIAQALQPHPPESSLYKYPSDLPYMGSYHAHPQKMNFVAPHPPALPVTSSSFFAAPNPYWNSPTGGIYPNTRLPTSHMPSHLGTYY
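His-tagged ERG Ets domain (1 uM in the protein solution; 300mM KCl, 50mM Tris-HCl, 1mM EDTA, 1mM DTT, pH 7.5) received compound, then a probe mix of 5 nM fluorescein-DNA and 100nM Texas-615-DNA. Fluorescence polarization was read for both dyes.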
LDHA inh: LDHA (human) enzyme inhibition. 480,000 tested, 0.15% active. purified LDHA, NADH/diaphorase-resazurin fluorescence; stronger effect = lower value. AID 1347041. P00338. activity change, % (values are at about 110 or 230 µM); in the data active = activity change below about -30%; inconclusive = mostly about -25% to -30%
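Human LDH5 (2 nM) was incubated with 0.06 mM NADH and 0.2 mM pyruvate for 5 min at room temperature in Tris pH 7.4. Remaining NADH was coupled through diaphorase/resazurin, and resorufin fluorescence was read at 0 and 20 min.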
ALOX12 inh: blocks human arachidonate 12S-lipoxygenase; P18054; 580,000 tested, 1.1% active; Potency, µM (titrated, usually from 108 µM), hits mostly inhibitors; purified 12hLO, xylenol orange hydroperoxide absorbance
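Purified human 12hLO (150 nM final) in 25 mM Hepes, 0.01% Triton X-100, pH 7.0 was preincubated 15 min at room temperature with compound. Then 40 uM arachidonic acid was added, 30 min. Hydroperoxide was read by Fe-XO absorbance ratio 573/405 nm.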
Nrf2 inh: inhibitors of Nrf2 signaling; Potency, µM (doses to about 46 µM), hits mostly inhibitors; A549 ARE-Fluc reporter, luciferase luminescence, 18-24 h; 360,000 tested, 2.1% active; AID 504444; also: nearly all actives have a fitted effect of over 60% in size
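Two sequential reads on A549 ARE_Fluc cells exposed to compound for 18-24 h: a CellTiter-Fluor fluorescence read for viability, then a luciferase luminescence read for Nrf2/ARE activity.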
Nrf2 ARE act: activators of Nrf2 (ARE) signaling; AREc32 ARE-luciferase reporter (MCF7-derived line), luminescence, 24 h; Potency, µM (series often up to 46.1 µM), actives largely listed as activators; 410,000 tested, 0.31% active; AID 624171; also: nearly all actives have a fitted effect of over 65% in size
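Luminescent ARE reporter assay in AREc32_Fluc cells: overnight plating at 37 deg C, 24 hr compound incubation, Steady-Glo added, 30 min RT before reading.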
Of the large screens only hits and unclear results are named; the others gave an inactive call. This is a sample that favours compounds with a hit; in the whole collection about 2.7% have one here. Unless noted, calls follow the shape of the dose curve; as a rule, active = well fitted curve in the direction sought with a large enough effect; inconclusive = small, poorly fitted or top-dose-only effect, or another doubt; inactive = no such curve, though single readings can be large; an effect the other way counts as inactive or inconclusive.

COCCN1C(=O)c2ccccc2NC1c1csc(-c2ccc(Cl)cc2)n1 (stereo not drawn)	ALOX12 inh inconclusive (no result: A549 tox, ERG Ets-DNA blk, Nrf2 inh, Nrf2 ARE act)
CCCCN(CC)Cc1c(C)[nH]c2ccc(Br)cc2c1=O	none (no result: A549 tox, ERG Ets-DNA blk, Nrf2 inh, Nrf2 ARE act)
Brc1ccc(CNc2n[nH]c(-c3cccs3)n2)cc1	ALOX12 inh inconclusive (no result: A549 tox, ERG Ets-DNA blk, Nrf2 inh, Nrf2 ARE act)
Cc1ccc(NS(=O)(=O)c2ccc3c(c2)CCC(C)(C)O3)cc1C	Nrf2 inh 23µM (no result: ERG Ets-DNA blk, ALOX12 inh, Nrf2 ARE act)
Brc1cccc[n+]1CCCCCC[n+]1ccccc1Br	LDHA inh -60 (no result: A549 tox, ERG Ets-DNA blk, ALOX12 inh, Nrf2 inh, Nrf2 ARE act)
COc1ccccc1-c1cc2c(nc1-c1ccccc1)nc(C(=O)NC1CCN(C)CC1)n2C	none (no result: A549 tox, ERG Ets-DNA blk, LDHA inh, Nrf2 inh, Nrf2 ARE act)
Cn1ncc2c(=S)nc(Cl)[nH]c21	ALOX12 inh 7.1µM
Cc1noc(C)c1Cn1c(=O)c2c(ncn2CCC(C)C)n(Cc2ccccc2)c1=O	none (no result: A549 tox, ERG Ets-DNA blk, Nrf2 inh, Nrf2 ARE act)
S=c1nc(-c2ccccc2)n(-c2ccccc2)[nH]1	ALOX12 inh 45µM
Cc1ccc(C(=O)N2CCCC(C(=O)c3ccc(Oc4ccccc4)cc3)C2)cn1 (stereo not drawn)	A549 tox inconclusive, Nrf2 inh 16µM
CC1Sc2ccc(S(=O)(=O)CCC(=O)N3CCN(c4cccc(Cl)c4)CC3)cc2NC1=O (stereo not drawn)	A549 tox inconclusive, Nrf2 inh 16µM
COc1ccc2c3c([nH]c2c1)[C@H](CO)N(C(=O)C1CCCC1)CC31CCN(C(=O)c2ccncc2)CC1	none (no result: A549 tox, ERG Ets-DNA blk, LDHA inh, Nrf2 inh, Nrf2 ARE act)
Cc1ccc(NS(=O)(=O)c2ccc(N3CCCC3=O)cc2)cc1C	Nrf2 inh 15µM (no result: ERG Ets-DNA blk, ALOX12 inh, Nrf2 ARE act)
O=c1oc(-c2ccc(O)c(O)c2)cc2cc(O)cc(O)c12	ALOX12 inh 2.5µM
COc1ccc2c(=O)cc(-c3ccncc3)oc2c1OC	Nrf2 inh 16µM
C=C1C(=O)OC2C=C(CO)C3OC3C3OC3(C)CC(OC(=O)/C(=C/C)COC(C)=O)C12 (stereo not drawn)	A549 tox inconclusive, Nrf2 inh 23µM, Nrf2 ARE act inconclusive
CCCCN(C)C(=O)c1oc2ccc(S(=O)(=O)N3CCCCCC3)cc2c1C	Nrf2 inh 16µM
Cc1cccc2cc(CN(Cc3ccccc3)C(=O)C(C)C)c(=O)[nH]c12	none (no result: A549 tox, ERG Ets-DNA blk, Nrf2 inh, Nrf2 ARE act)
CCCSc1ccc(C(=O)CCN(C)C)cc1	ALOX12 inh 31.6µM (no result: A549 tox, ERG Ets-DNA blk, Nrf2 inh, Nrf2 ARE act)
CC(C)(C)c1ccc(-n2ncc3c2CCCC3NC(=O)c2cnccn2)cc1 (stereo not drawn)	Nrf2 inh inconclusive
O=C(N/N=C/C=C/c1ccco1)c1cccc([N+](=O)[O-])c1	Nrf2 ARE act 2.2µM
Cc1cccc2c(C(=O)NCCc3ccccc3)cc(-c3cccnc3)nc12	none (no result: A549 tox, ERG Ets-DNA blk, Nrf2 inh, Nrf2 ARE act)
COc1cc2c(cc1OC)C1=CC3(C(=O)Nc4cc5c(cc43)OCCO5)C(C#N)=C(N)N1CC2 (stereo not drawn)	ALOX12 inh inconclusive (no result: A549 tox, ERG Ets-DNA blk, Nrf2 inh, Nrf2 ARE act)
CCC(C)c1ccc(NC(=S)NCCn2cc(Cl)cn2)cc1 (stereo not drawn)	ALOX12 inh 35µM, Nrf2 inh inconclusive
COC(=O)Cn1c(=O)c2c(nc(-n3nc(C)c(C)c3C)n2C)n(C)c1=O	LDHA inh inconclusive (no result: A549 tox, ERG Ets-DNA blk, Nrf2 inh, Nrf2 ARE act)
CC(NC(=O)c1nccnc1N)c1ccc(Cl)cc1 (stereo not drawn)	ALOX12 inh inconclusive (no result: A549 tox, ERG Ets-DNA blk, Nrf2 inh, Nrf2 ARE act)
O=C1CC(c2ccc(O)c(O)c2)Oc2cc(O)cc(O)c21 (stereo not drawn)	ALOX12 inh 6.3µM
CSc1ccc(C(C)=O)cc1	none (no result: A549 tox, ERG Ets-DNA blk, Nrf2 inh, Nrf2 ARE act)
O=c1cc(-c2ccc(O)c(O)c2)oc2ccc3ccccc3c12	ALOX12 inh inconclusive, Nrf2 inh inconclusive
CCCC(O)(c1ccc(OC)cc1)C(CN1CCOCC1)c1ccc(Cl)cc1 (stereo not drawn)	ALOX12 inh inconclusive
O=C(/C=C/c1ccco1)Nc1ccc2oc(-c3cccc(F)c3)nc2c1	ALOX12 inh inconclusive (no result: A549 tox, ERG Ets-DNA blk, Nrf2 inh, Nrf2 ARE act)
COc1ccc(NC(C)c2nnc(-c3cccs3)o2)c(OC)c1 (stereo not drawn)	LDHA inh inconclusive (no result: A549 tox, ERG Ets-DNA blk, Nrf2 inh, Nrf2 ARE act)
O=C(/C=C/c1c(F)cccc1Cl)N1CCc2ccccc2C1	ALOX12 inh 5.6µM
O=C(C1CCC1)N1CCN(c2ccnc3cc(Cl)ccc23)CC1	none
CCCOc1ccc(-c2nc(C#N)c(NCCN(C)C)o2)cc1	LDHA inh -32 (no result: A549 tox, ERG Ets-DNA blk, Nrf2 inh, Nrf2 ARE act)

Source: PubChem
